# High-throughput results deposited in PubChem BioAssay by National Center for Advancing Translational Sciences (NCATS).
# Cycloheximide cs: affects cycloheximide protein synthesis inhibition readout, counter-screen. cell reporter, cycloheximide protein synthesis inhibition counterscreen. 12% of 300,000 active. max response, %. AID 2314; in the data active = max response mostly above about 13%, no sharp cut-off; inactive = mostly below about 14%; note: read at 38.3 µM for the half of the compounds with a filed dose
# SARS PLP yeast: inhibitors of SARS-CoV papain-like protease in yeast | S. cerevisiae expressing SARS-CoV PLpro, growth rescue | Potency, µM (titrated, usually from 32.9 µM), most hits filed as activators | 0.19% of 330,000 active | AID 485353; calls by dose curve; note: nearly all actives have a fitted effect of over 55% in size
# AmpC no deterg: blocks E. coli AmpC beta-lactamase in detergent-free assay. AmpC nitrocefin hydrolysis, absorbance 480 nm, 0.0001% Triton. 0.52% of 330,000 active. Potency, µM (series often up to 57.1 µM), actives largely listed as inhibitors; note: nearly all actives have a fitted effect of over 20% in size
# Target sequence (P00811 whole entry, looked up): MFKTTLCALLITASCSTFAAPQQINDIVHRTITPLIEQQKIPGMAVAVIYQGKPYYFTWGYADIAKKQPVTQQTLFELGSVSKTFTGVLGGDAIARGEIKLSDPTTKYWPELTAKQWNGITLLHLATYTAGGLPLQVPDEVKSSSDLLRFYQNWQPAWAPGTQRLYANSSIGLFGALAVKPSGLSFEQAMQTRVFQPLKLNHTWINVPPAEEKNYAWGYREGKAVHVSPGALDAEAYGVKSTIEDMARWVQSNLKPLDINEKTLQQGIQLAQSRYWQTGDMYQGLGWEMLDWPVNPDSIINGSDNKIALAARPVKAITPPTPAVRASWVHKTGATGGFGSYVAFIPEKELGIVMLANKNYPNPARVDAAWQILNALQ
#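 AmpC (5.3 nM in the dispensed reagent) in 20 mM phosphate pH 7.0 with 0.01% (detergent screen) or 0.0001% Triton X-100 was preincubated with compounds for 15 min at room temperature. Nitrocefin was then added from an 800 uM solution, and hydrolysis was followed at 480 nm.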
# Shiga inhibitor: blocks Shiga toxin action in Vero cells; Vero cells, Shiga toxin protein synthesis inhibition reporter; inhibition, % at 38.7 µM; 9.2% of 290,000 active; AID 2315; in the data active = inhibition mostly above about 28%, no sharp cut-off; inactive = mostly below about 43%
# AMA1 RON2 block: disrupts binding of P. falciparum AMA1 to RON2; AlphaScreen AMA1-biotinylated RON2 peptide binding; 0.2% of 360,000 active; Potency, µM (titrated, usually from 58.2 µM), usual class: inhibitors; AID 720542; note: nearly all actives have a fitted effect of over 45% in size
#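 AMA1 (3D7) with his tag at 25 nM final met compounds first, then biotinylated RON2 peptide at 25 nM; detection used donor plus acceptor beads, 10 µg/mL apiece, read by AlphaScreen after 30 min at room temperature.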
# AmpC inh detg: blocks E. coli AmpC beta-lactamase in detergent assay; P00811; AmpC hydrolysis of nitrocefin, absorbance 480 nm, 0.01% Triton; Potency, µM (top dose mostly 114 µM), actives largely listed as inhibitors; 0.041% of 370,000 active; AID 485294; note: nearly all actives have a fitted effect of over 25% in size
#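 AmpC (5.3 nM in the dispensed reagent) in 20 mM phosphate pH 7.0 with 0.01% (detergent screen) or 0.0001% Triton X-100 was preincubated with compounds for 15 min at room temperature. Nitrocefin was then added from an 800 uM solution, and hydrolysis was followed at 480 nm.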
# Numbers stand for hits; n = inactive; u = inconclusive; x = no result shown; ! = not confirmed by another sample; [ ] = dose if it differs, or a comment. Only a selection was taken, and hits are over-represented in it overall. Unless noted, calls come from the whole dose curve; as a rule, active = well fitted curve in the direction sought with a large enough effect; inconclusive = small, poorly fitted or top-dose-only effect, or another doubt; inactive = no such curve, though single readings can be large; an effect the other way counts as inactive or inconclusive.
SMILES,Cycloheximide cs,SARS PLP yeast,AmpC no deterg,Shiga inhibitor,AMA1 RON2 block,AmpC inh detg
COc1ccc(NCc2cccn2-c2nnc(N3CCC(C)CC3)s2)c(OC)c1,x,x,x,x,x,n
Cc1cc(C)n2nc(-c3ccccc3)cc2n1,57,n,n,77,n,n
CC(C)(C)NC(=O)NC(=O)COC(=O)Cc1c(Cl)cccc1Cl,n,n,n,n,n,n
COc1cccc(C(=O)Nc2cccc(-c3ccccc3)c2)c1,42,n,n,78,n,n
C=CCn1c(SCc2ccc(C(=O)Nc3nccs3)cc2)nnc1-c1ccc(C)c(Cl)c1,n,n,n,n,n,u
S=C(NCc1ccccn1)Nc1ccc(Cl)c(Cl)c1,n,n,n,n,n,n
O=C(CCC1CCCN(C(=O)CCN2CCCCC2=O)C1)NCc1ccccc1F (stereo not given),14,n,n,n,n,n
COCc1nnc(NC(=O)c2cccc(NC(=O)C(C)C)c2)s1,14,n,n,27,n,n
O=C(CNS(=O)(=O)c1ccc(C(=O)N2CCCCC2)cc1)N1CCCCC1,n,n,n,n,n,n
C/C=C/C(O)c1ccc2ccccc2c1 (stereo not given),20!,n,n,26!,x,n
O=C(CCS(=O)(=O)c1ccccc1)Nc1nc(-c2ccccn2)cs1,x,x,x,x,n,x
CCOc1cc(/C=C/c2nc3ccccc3s2)ccc1OCC(=O)N1CCOCC1,16,n,n,37,n[11.6 µM],n
CCn1c(=O)c(C(=O)NC(C)C)c(O)c2ccccc21,n,n,n,n,n,n
CCC(=NCC1CCCO1)c1c(O)n(Cc2ccccc2)c(=O)[nH]c1=O (stereo not given),n,n,n,n,n,n
CCC(=O)Nc1cccc(-c2nnc(SCC(=O)NCc3ccco3)n2C)c1,n,n,n,n,n,n
O=C(N/N=C/c1cccc([N+](=O)[O-])c1)c1ccc2c(c1)OCCO2,43,n,n,62,n,n
O=c1[nH]c(=S)[nH]c(O)c1N=Nc1ccc2c(c1)OCO2,23,n,n,46,n,n
O=C(Nc1nnc([C@@H]2C[C@H](O)[C@@H](CO)O2)s1)c1cccs1,x,x,x,x,n,x
O=C(Nc1ccc2oc(-c3ccccc3)nc2c1)c1cc(-n2cnnc2)ccc1Cl,28,n,n,84,n,n
O=C(N/N=C/c1ccccn1)c1cc(-c2ccc(Cl)cc2)nc2ccccc12,n,n,u,n,n,u
COc1cccc(CNc2cc(C)ccn2)c1O,39,n,n,51,n,n
Cc1nc(C(=O)NC2CC2)sc1C1(C)CC(c2ccccc2)=NO1 (stereo not given),18,n,n,n,n,n
CCOc1ccc(N(CC(=O)Nc2cccc(Cl)c2)S(=O)(=O)c2c(C)noc2C)cc1,n,n,n,n,n,u
COc1cccc(/C=N/NC(=O)CNC(=O)c2cccs2)c1O,31,n,n,46,n,n
O=C(Nc1nnc(-c2ccc3c(c2)OCCO3)o1)c1ccc(Cc2ccccc2)cc1,n,n,n,n,n,n
SMILES,Cycloheximide cs,SARS PLP yeast,AmpC no deterg,Shiga inhibitor,AMA1 RON2 block,AmpC inh detg
Cc1nc2ccc(NC(=O)COc3ccccc3C)cc2s1,34,n,n,64,n,n
Cc1cccc(C)c1OCc1cc(C(=O)N(C)Cc2cc(C3CC3)n[nH]2)no1,32.1,n,n,50.2,n,n
COc1ccc(CCNC(=O)c2cc3ccccc3oc2=O)cc1,28.5,n,n,33.8,n,n
COc1ccc(OC)c(/C=N/NC(=O)c2[nH]nc3c2CCc2ccccc2-3)c1,n,n,n,n,n,u
COc1ccc(C(=O)Nc2nnc(CC(=O)N/N=C/c3ccc(O)cc3O)s2)cc1,17,n,n,43,x,n
OC[C@@H]1O[C@@H](Oc2ccc(O)cc2)[C@H](O)[C@@H](O)[C@@H]1O,n,x,x,n,x,x
COc1ccc(Cc2nnc(Nc3ccc(C)cc3)o2)cc1OC,n,n,n,n,n,n
COc1cc2c(cc1OC)CN(CC(=O)Nc1ccc(S(=O)(=O)N(C)C)cc1)CC2,n,n,n,n,n,u
CCN(CC)C(=O)c1cc2c(=O)n3cccc(C)c3nc2s1,27,n,n,n,n,n
Nc1nc(CSc2nc3ccccc3s2)nc(N2CCOCC2)n1,15,n,n,n,n,n
